Laboratory results reported in PubChem BioAssay AID1159580 (chemical genetic matrix, 2015).
Hit rate of the full screen: of about 5,500 compounds, about 2,000 (36%) were called active. Roughly 18% stayed inconclusive and do not appear here. No stated cut-off is given here; in the data, active means normalized growth mostly below about 0.91 (no sharp cut-off); inconclusive means no clear call, values can overlap the other calls; inactive means mostly above about 0.92. Some of the results follow.

Assay: chemical genetic growth profiling, strain panel (AID 1159580);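 further: tested at 20 µM; growth read once vehicle control cultures reached saturation at 30 °C; 1 = growth at the plate median or of vehicle wells; lower values mean less growth of the strain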
Details: growth OD

Measured: normalized growth

O=c1c(-c2ccccc2)coc2cc(O)cc(O)c12
inactive: S. cerevisiae deletion strains, locus YAL021C, strain ccr4, active compounds read low 0.977 | S. cerevisiae deletion strains, locus YAL026C, strain drs2, active compounds read low 0.927 | S. cerevisiae deletion strains, locus YAL030W, strain snc1, active compounds read low 0.99 | S. cerevisiae deletion strains, locus YBL061C, strain skt5, active compounds read low 0.978 | S. cerevisiae deletion strains, locus YBR009C, strain hhf1, active compounds read low 0.946 | S. cerevisiae deletion strains, locus YBR021W, strain FUR4, active compounds read low 0.859 | S. cerevisiae deletion strains, locus YBR023C, strain chs3, active compounds read low 0.967 | S. cerevisiae deletion strains, locus YBR171W, strain sec66, active compounds read low 1.01 | S. cerevisiae deletion strains, locus YBR231C, strain swc5, active compounds read low 0.965 | S. cerevisiae deletion strains, locus YBR279W, strain paf1, active compounds read low 1 | S. cerevisiae deletion strains, locus YCL011C, strain gbp2, active compounds read low 0.969 | S. cerevisiae deletion strains, locus YCL016C, strain dcc1, active compounds read low 0.983 | S. cerevisiae deletion strains, locus YCL061C, strain MRC1, active compounds read low 0.961 | S. cerevisiae deletion strains, locus YCL069W, strain vba3, active compounds read low 1 | S. cerevisiae deletion strains, locus YCR088W, strain abp1, active compounds read low 1.01 | S. cerevisiae deletion strains, locus YDL005C, strain med2, active compounds read low 1.04 | S. cerevisiae deletion strains, locus YDL040C, strain nat1, active compounds read low 1.01 | S. cerevisiae deletion strains, locus YDR001C, strain nth1, active compounds read low 1.01 | S. cerevisiae deletion strains, locus YDR069C, strain doa4, active compounds read low 0.903 | S. cerevisiae deletion strains, locus YDR159W, strain sac3, active compounds read low 1.08 | S. cerevisiae deletion strains, locus YDR195W, strain ref2 1.03 | S. cerevisiae deletion strains, locus YDR297W, strain sur2, active compounds read low 0.977 | S. cerevisiae deletion strains, locus YDR334W, strain swr1, active compounds read low 0.995 | S. cerevisiae deletion strains, locus YDR335W, strain msn5, active compounds read low 0.993 | S. cerevisiae deletion strains, locus YDR392W, strain spt3, active compounds read low 0.913 | S. cerevisiae deletion strains, locus YEL003W, strain gim4, active compounds read low 0.971 | S. cerevisiae deletion strains, locus YEL037C, strain rad23, active compounds read low 0.981 | S. cerevisiae deletion strains, locus YEL061C, strain CIN8 (second series), active compounds read low 1.02 | S. cerevisiae deletion strains, locus YER015W, strain faa2, active compounds read low 0.979 | S. cerevisiae deletion strains, locus YER016W, strain bim1, active compounds read low 1.01 | S. cerevisiae deletion strains, locus YER111C, strain swi4, active compounds read low 0.963 | S. cerevisiae deletion strains, locus YER155C, strain BEM2 (second series), active compounds read low 0.982 | S. cerevisiae deletion strains, locus YER167W, strain BCK2, active compounds read low 0.911 | S. cerevisiae deletion strains, locus YFR010W, strain ubp6, active compounds read low 0.937 | S. cerevisiae deletion strains, locus YGL167C, strain pmr1, active compounds read low 1.01 | S. cerevisiae deletion strains, locus YGL173C, strain kem1, active compounds read low 0.991 | S. cerevisiae deletion strains, locus YGL227W, strain vid30, active compounds read low 1.02 | S. cerevisiae deletion strains, locus YGL240W, strain doc1, active compounds read low 0.935 | S. cerevisiae deletion strains, locus YGL253W, strain hxk2, active compounds read low 0.972 | S. cerevisiae deletion strains, locus YHR013C, strain ard1, active compounds read low 0.992 | S. cerevisiae deletion strains, locus YHR027C, strain rpn1, active compounds read low 0.998 | S. cerevisiae deletion strains, locus YHR094C, strain hxt1, active compounds read low 0.936 | S. cerevisiae deletion strains, locus YHR142W, strain chs7, active compounds read low 0.946 | S. cerevisiae deletion strains, locus YIL073C, strain SPO22, active compounds read low 0.76 | S. cerevisiae deletion strains, locus YJL092W, strain hpr5, active compounds read low 0.993 | S. cerevisiae deletion strains, locus YJL095W, strain BCK1 (second series), active compounds read low 0.996 | S. cerevisiae deletion strains, locus YJL115W, strain asf1, active compounds read low 1.02 | S. cerevisiae deletion strains, locus YJL129C, strain trk1, active compounds read low 1 | S. cerevisiae deletion strains, locus YJL154C, strain vps35, active compounds read low 1.02 | S. cerevisiae deletion strains, locus YJL164C, strain tpk1, active compounds read low 0.934 | S. cerevisiae deletion strains, locus YJL166W, strain qcr8, active compounds read low 0.966 | S. cerevisiae deletion strains, locus YJL168C, strain set2, active compounds read low 0.973 | S. cerevisiae deletion strains, locus YJL187C, strain SWE1, active compounds read low 0.992 | S. cerevisiae deletion strains, locus YJR075W, strain HOC1, active compounds read low 0.884 | S. cerevisiae deletion strains, locus YKL068W, active compounds read low 0.951 | S. cerevisiae deletion strains, locus YKL160W, strain elf1, active compounds read low 0.974 | S. cerevisiae deletion strains, locus YKL190W, strain CNB1, active compounds read low 0.929 | S. cerevisiae deletion strains, locus YKR026C, strain gcn3, active compounds read low 1 | S. cerevisiae deletion strains, locus YKR091W, strain srl3, active compounds read low 1.01 | S. cerevisiae deletion strains, locus YLL001W, strain dnm1, active compounds read low 0.965 | S. cerevisiae deletion strains, locus YLL026W, active compounds read low 1 | S. cerevisiae deletion strains, locus YLL041C, strain sdh2, active compounds read low 1.01 | S. cerevisiae deletion strains, locus YLR027C, strain aat2, active compounds read low 1 | S. cerevisiae deletion strains, locus YLR102C, strain apc9, active compounds read low 0.953 | S. cerevisiae deletion strains, locus YLR221C, strain rsa3, active compounds read low 0.923 | S. cerevisiae deletion strains, locus YLR258W, strain gsy2, active compounds read low 0.982 | S. cerevisiae deletion strains, locus YLR262C, strain YPT6 (second series), active compounds read low 0.915 | S. cerevisiae deletion strains, locus YLR262C, strain YPT6, active compounds read low 0.606 | S. cerevisiae deletion strains, locus YLR320W, strain mms22, active compounds read low 0.98 | S. cerevisiae deletion strains, locus YLR342W, strain FKS1, active compounds read low 0.976 | S. cerevisiae deletion strains, locus YLR357W, strain rsc2, active compounds read low 0.881 | S. cerevisiae deletion strains, locus YLR370C, strain arc18, active compounds read low 1.01 | S. cerevisiae deletion strains, locus YLR384C, strain iki3, active compounds read low 1.02 | S. cerevisiae deletion strains, locus YML120C, strain ndi1, active compounds read low 0.963 | S. cerevisiae deletion strains, locus YMR078C, strain ctf18, active compounds read low 0.964 | S. cerevisiae deletion strains, locus YMR125W, strain sto1, active compounds read low 0.997 | S. cerevisiae deletion strains, locus YMR129W, active compounds read low 1.02 | S. cerevisiae deletion strains, locus YMR205C, strain PFK2, active compounds read low 1.02 | S. cerevisiae deletion strains, locus YMR231W, strain pep5, active compounds read low 1 | S. cerevisiae deletion strains, locus YNL071W, strain lat1, active compounds read low 1.01 | S. cerevisiae deletion strains, locus YNL209W, strain ssb2, active compounds read low 0.936 | S. cerevisiae deletion strains, locus YNL248C, strain rpa49, active compounds read low 0.989 | S. cerevisiae deletion strains, locus YNL322C, strain KRE1 (second series), active compounds read low 1.01 | S. cerevisiae deletion strains, locus YNR049C, strain mso1, active compounds read low 1.01 | S. cerevisiae deletion strains, locus YOL012C, strain htz1 0.305 | S. cerevisiae deletion strains, locus YOR001W, strain rrp6, active compounds read low 0.964 | S. cerevisiae deletion strains, locus YOR070C, strain gyp1, active compounds read low 1.01 | S. cerevisiae deletion strains, locus YOR080W, strain dia2, active compounds read low 1 | S. cerevisiae deletion strains, locus YOR083W, strain WHI5, active compounds read low 0.938 | S. cerevisiae deletion strains, locus YOR106W, strain vam3, active compounds read low 0.924 | S. cerevisiae deletion strains, locus YOR265W, strain rbl2, active compounds read low 1.01 | S. cerevisiae deletion strains, locus YOR270C, strain vph1, active compounds read low 0.912 | S. cerevisiae deletion strains, locus YOR290C, strain snf2, active compounds read low 0.886 | S. cerevisiae deletion strains, locus YOR316C, strain cot1, active compounds read low 0.979 | S. cerevisiae deletion strains, locus YPL051W, strain arl3, active compounds read low 0.947 | S. cerevisiae deletion strains, locus YPL078C, strain atp4, active compounds read low 0.967 | S. cerevisiae deletion strains, locus YPL106C, strain sse1, active compounds read low 1.03 | S. cerevisiae deletion strains, locus YPL240C, strain hsp82, active compounds read low 0.996 | S. cerevisiae deletion strains, locus YPR119W, strain clb2, active compounds read low 0.992 | S. cerevisiae deletion strains, locus YPR141C, strain kar3, active compounds read low 0.99
active: S. cerevisiae deletion strains, locus YAL013W, strain DEP1, active compounds read low 0.837 | S. cerevisiae deletion strains, locus YBR229C, strain ROT2, active compounds read low 0.853 | S. cerevisiae deletion strains, locus YCL029C, strain bik1, active compounds read low 0.636 | S. cerevisiae deletion strains, locus YDL035C, strain GPR1, active compounds read low 0.825 | S. cerevisiae deletion strains, locus YDL074C, strain BRE1, active compounds read low 0.564 | S. cerevisiae deletion strains, locus YDL101C, strain DUN1, active compounds read low 0.494 | S. cerevisiae deletion strains, locus YDL185W, strain tfp1, active compounds read low 0.332 | S. cerevisiae deletion strains, locus YDL192W, strain arf1, active compounds read low 0.781 | S. cerevisiae deletion strains, locus YDR101C, strain arx1, active compounds read low 0.758 | S. cerevisiae deletion strains, locus YDR137W, strain rgp1, active compounds read low 0.821 | S. cerevisiae deletion strains, locus YDR162C, strain NBP2, active compounds read low 0.826 | S. cerevisiae deletion strains, locus YDR318W, strain mcm21, active compounds read low 0.819 | S. cerevisiae deletion strains, locus YDR388W, active compounds read low 0.879 | S. cerevisiae deletion strains, locus YDR502C, strain sam2, active compounds read low 0.793 | S. cerevisiae deletion strains, locus YER110C, active compounds read low 0.84 | S. cerevisiae deletion strains, locus YER155C, strain BEM2, active compounds read low 0.769 | S. cerevisiae deletion strains, locus YGL078C, strain dbp3, active compounds read low 0.822 | S. cerevisiae deletion strains, locus YGL086W, strain mad1, active compounds read low 0.786 | S. cerevisiae deletion strains, locus YGL248W, strain PDE1, active compounds read low 0.744 | S. cerevisiae deletion strains, locus YGR135W, strain pre9, active compounds read low 0.727 | S. cerevisiae deletion strains, locus YGR229C, strain SMI1, active compounds read low 0.613 | S. cerevisiae deletion strains, locus YGR252W, strain gcn5, active compounds read low 0.648 | S. cerevisiae deletion strains, locus YHR030C, strain SLT2, active compounds read low 0.879 | S. cerevisiae deletion strains, locus YHR079C, strain IRE1 (second series), active compounds read low 0.739 | S. cerevisiae deletion strains, locus YHR129C, strain ARP1, active compounds read low 0.795 | S. cerevisiae deletion strains, locus YHR200W, strain rpn10, active compounds read low 0.84 | S. cerevisiae deletion strains, locus YIL066C, strain RNR3, active compounds read low 0.817 | S. cerevisiae deletion strains, locus YIL125W, strain kgd1, active compounds read low 0.755 | S. cerevisiae deletion strains, locus YIR030C, strain dcg1, active compounds read low 0.884 | S. cerevisiae deletion strains, locus YJL095W, strain BCK1, active compounds read low 0.447 | S. cerevisiae deletion strains, locus YJL134W, strain LCB3, active compounds read low 0.924 | S. cerevisiae deletion strains, locus YJL187C, strain SWE1 (second series), active compounds read low 0.394 | S. cerevisiae deletion strains, locus YJR043C, strain POL32, active compounds read low 0.709 | S. cerevisiae deletion strains, locus YKL009W, strain mrt4, active compounds read low 0.859 | S. cerevisiae deletion strains, locus YKL085W, strain MDH1 (second series), active compounds read low 0.799 | S. cerevisiae deletion strains, locus YKL085W, strain MDH1, active compounds read low 0.799 | S. cerevisiae deletion strains, locus YKR001C, strain vps1, active compounds read low 0.567 | S. cerevisiae deletion strains, locus YLR039C, strain RIC1, active compounds read low 0.506 | S. cerevisiae deletion strains, locus YLR058C, strain SHM2, active compounds read low 0.311 | S. cerevisiae deletion strains, locus YLR268W, strain sec22, active compounds read low 0.789 | S. cerevisiae deletion strains, locus YLR371W, strain rom2, active compounds read low 0.715 | S. cerevisiae deletion strains, locus YLR418C, strain cdc73, active compounds read low 0.534 | S. cerevisiae deletion strains, locus YML016C, strain PPZ1, active compounds read low 0.829 | S. cerevisiae deletion strains, locus YML032C, strain rad52, active compounds read low 0.746 | S. cerevisiae deletion strains, locus YML124C, strain tub3, active compounds read low 0.885 | S. cerevisiae deletion strains, locus YMR058W, strain fet3, active compounds read low 0.682 | S. cerevisiae deletion strains, locus YMR223W, strain ubp8, active compounds read low 0.783 | S. cerevisiae deletion strains, locus YMR263W, strain SAP30, active compounds read low 0.774 | S. cerevisiae deletion strains, locus YMR307W, strain GAS1, active compounds read low 0.57 | S. cerevisiae deletion strains, locus YNL067W, strain RPL9B, active compounds read low 0.842 | S. cerevisiae deletion strains, locus YNL233W, strain BNI4, active compounds read low 0.792 | S. cerevisiae deletion strains, locus YNL250W, strain rad50, active compounds read low 0.824 | S. cerevisiae deletion strains, locus YNL271C, strain bni1, active compounds read low 0.646 | S. cerevisiae deletion strains, locus YNL298W, strain CLA4, active compounds read low 0.766 | S. cerevisiae deletion strains, locus YNL307C, strain MCK1, active compounds read low 0.714 | S. cerevisiae deletion strains, locus YNR052C, strain pop2, active compounds read low 0.65 | S. cerevisiae deletion strains, locus YOL147C, strain pex11, active compounds read low 0.588 | S. cerevisiae deletion strains, locus YOR061W, strain CKA2, active compounds read low 0.869 | S. cerevisiae deletion strains, locus YOR069W, strain VPS5, active compounds read low 0.848 | S. cerevisiae deletion strains, locus YOR136W, strain idh2, active compounds read low 0.905 | S. cerevisiae deletion strains, locus YOR144C, strain elg1, active compounds read low 0.686 | S. cerevisiae deletion strains, locus YOR184W, strain ser1, active compounds read low 0.669 | S. cerevisiae deletion strains, locus YPL055C, strain LGE1, active compounds read low 0.744 | S. cerevisiae deletion strains, locus YPL241C, strain CIN2, active compounds read low 0.911 | S. cerevisiae deletion strains, locus YPR163C, strain tif3, active compounds read low 0.643 | S. cerevisiae deletion strains, locus YPR167C, strain met16, active compounds read low 0.815 | S. cerevisiae deletion strains, strain wtn01, active compounds read low 0.767 | S. cerevisiae strains, strain wild type, active compounds read low 0.772
